Laboratory results: PubChem BioAssay AID1159580 (chemical genetic matrix, 2015)
Hit rate of the full screen: of about 5,500 compounds, about 2,000 (36%) were called active. Not shown: some 18% with an inconclusive outcome. Rule as the data show it: active = normalized growth mostly below about 0.91 (no sharp cut-off); inconclusive = no clear call, values can overlap the other calls; inactive = mostly above about 0.92. Some of the results follow.

Assay: chemical genetic growth profiling, strain panel (AID 1159580);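 also: tested at 20 µM; growth read once vehicle control cultures reached saturation at 30 °C; 1 = growth at the plate median or of vehicle wells; lower values mean less growth of the strain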
Conditions: growth OD

Measured: normalized growth

COc1ccc2c(=O)c(CC(=O)O)coc2c1
inactive: S. cerevisiae deletion strains, locus YJR066W, strain TOR1, hits give low values 0.902 | S. cerevisiae deletion strains, locus YJR075W, strain HOC1, hits give low values 1.01 | S. cerevisiae deletion strains, locus YKL009W, strain mrt4, hits give low values 0.981 | S. cerevisiae deletion strains, locus YKL068W, hits give low values 0.993 | S. cerevisiae deletion strains, locus YKL085W, strain MDH1 (second series), hits give low values 1.01 | S. cerevisiae deletion strains, locus YKL085W, strain MDH1, hits give low values 1.01 | S. cerevisiae deletion strains, locus YKL160W, strain elf1, hits give low values 1.04 | S. cerevisiae deletion strains, locus YKL190W, strain CNB1, hits give low values 1 | S. cerevisiae deletion strains, locus YKR001C, strain vps1, hits give low values 1.03 | S. cerevisiae deletion strains, locus YKR026C, strain gcn3, hits give low values 0.985 | S. cerevisiae deletion strains, locus YKR091W, strain srl3, hits give low values 0.99 | S. cerevisiae deletion strains, locus YLL001W, strain dnm1, hits give low values 1 | S. cerevisiae deletion strains, locus YLL026W, hits give low values 0.982 | S. cerevisiae deletion strains, locus YLL041C, strain sdh2, hits give low values 0.98 | S. cerevisiae deletion strains, locus YLR027C, strain aat2, hits give low values 0.977 | S. cerevisiae deletion strains, locus YLR039C, strain RIC1, hits give low values 1.07 | S. cerevisiae deletion strains, locus YLR058C, strain SHM2, hits give low values 0.999 | S. cerevisiae deletion strains, locus YLR102C, strain apc9, hits give low values 0.992 | S. cerevisiae deletion strains, locus YLR113W, strain HOG1, hits give low values 0.992 | S. cerevisiae deletion strains, locus YLR221C, strain rsa3, hits give low values 0.966 | S. cerevisiae deletion strains, locus YLR258W, strain gsy2, hits give low values 0.992 | S. cerevisiae deletion strains, locus YLR262C, strain YPT6 (second series), hits give low values 1 | S. cerevisiae deletion strains, locus YLR262C, strain YPT6, hits give low values 1.03 | S. cerevisiae deletion strains, locus YLR268W, strain sec22, hits give low values 1.02 | S. cerevisiae deletion strains, locus YLR320W, strain mms22, hits give low values 0.972 | S. cerevisiae deletion strains, locus YLR330W, strain CHS5, hits give low values 1.01 | S. cerevisiae deletion strains, locus YLR342W, strain FKS1 (second series), hits give low values 1.05 | S. cerevisiae deletion strains, locus YLR342W, strain FKS1, hits give low values 0.989 | S. cerevisiae deletion strains, locus YLR357W, strain rsc2, hits give low values 0.988 | S. cerevisiae deletion strains, locus YLR370C, strain arc18, hits give low values 0.974 | S. cerevisiae deletion strains, locus YLR371W, strain rom2, hits give low values 0.997 | S. cerevisiae deletion strains, locus YLR384C, strain iki3, hits give low values 0.966 | S. cerevisiae deletion strains, locus YLR418C, strain cdc73, hits give low values 0.971 | S. cerevisiae deletion strains, locus YML016C, strain PPZ1, hits give low values 1 | S. cerevisiae deletion strains, locus YML032C, strain rad52, hits give low values 1 | S. cerevisiae deletion strains, locus YML120C, strain ndi1, hits give low values 1 | S. cerevisiae deletion strains, locus YML124C, strain tub3, hits give low values 0.994 | S. cerevisiae deletion strains, locus YMR058W, strain fet3, hits give low values 0.983 | S. cerevisiae deletion strains, locus YMR078C, strain ctf18, hits give low values 0.992 | S. cerevisiae deletion strains, locus YMR125W, strain sto1, hits give low values 1 | S. cerevisiae deletion strains, locus YMR129W, hits give low values 0.985 | S. cerevisiae deletion strains, locus YMR205C, strain PFK2, hits give low values 1.05 | S. cerevisiae deletion strains, locus YMR223W, strain ubp8, hits give low values 0.994 | S. cerevisiae deletion strains, locus YMR231W, strain pep5, hits give low values 0.972 | S. cerevisiae deletion strains, locus YMR307W, strain GAS1, hits give low values 1.06 | S. cerevisiae deletion strains, locus YNL067W, strain RPL9B, hits give low values 0.999 | S. cerevisiae deletion strains, locus YNL071W, strain lat1, hits give low values 0.986 | S. cerevisiae deletion strains, locus YNL183C, strain NPR1, hits give low values 0.972 | S. cerevisiae deletion strains, locus YNL209W, strain ssb2, hits give low values 1.03 | S. cerevisiae deletion strains, locus YNL233W, strain BNI4, hits give low values 1 | S. cerevisiae deletion strains, locus YNL248C, strain rpa49, hits give low values 0.984 | S. cerevisiae deletion strains, locus YNL250W, strain rad50, hits give low values 0.96 | S. cerevisiae deletion strains, locus YNL271C, strain bni1, hits give low values 0.986 | S. cerevisiae deletion strains, locus YNL298W, strain CLA4, hits give low values 0.992 | S. cerevisiae deletion strains, locus YNL307C, strain MCK1, hits give low values 1 | S. cerevisiae deletion strains, locus YNL322C, strain KRE1 (second series), hits give low values 0.969 | S. cerevisiae deletion strains, locus YNL322C, strain KRE1, hits give low values 1 | S. cerevisiae deletion strains, locus YNR049C, strain mso1, hits give low values 0.973 | S. cerevisiae deletion strains, locus YNR052C, strain pop2, hits give low values 0.952 | S. cerevisiae deletion strains, locus YOL012C, strain htz1 1.05 | S. cerevisiae deletion strains, locus YOL147C, strain pex11, hits give low values 0.991 | S. cerevisiae deletion strains, locus YOR001W, strain rrp6, hits give low values 0.917 | S. cerevisiae deletion strains, locus YOR061W, strain CKA2, hits give low values 1.01 | S. cerevisiae deletion strains, locus YOR069W, strain VPS5, hits give low values 0.987 | S. cerevisiae deletion strains, locus YOR070C, strain gyp1, hits give low values 0.981 | S. cerevisiae deletion strains, locus YOR080W, strain dia2, hits give low values 0.981 | S. cerevisiae deletion strains, locus YOR083W, strain WHI5, hits give low values 1.04 | S. cerevisiae deletion strains, locus YOR106W, strain vam3, hits give low values 1.01 | S. cerevisiae deletion strains, locus YOR136W, strain idh2, hits give low values 0.981 | S. cerevisiae deletion strains, locus YOR144C, strain elg1, hits give low values 0.993 | S. cerevisiae deletion strains, locus YOR184W, strain ser1, hits give low values 1.07 | S. cerevisiae deletion strains, locus YOR231W, strain MKK1, hits give low values 1 | S. cerevisiae deletion strains, locus YOR265W, strain rbl2, hits give low values 0.973 | S. cerevisiae deletion strains, locus YOR270C, strain vph1, hits give low values 0.978 | S. cerevisiae deletion strains, locus YOR290C, strain snf2, hits give low values 1.01 | S. cerevisiae deletion strains, locus YOR316C, strain cot1, hits give low values 0.991 | S. cerevisiae deletion strains, locus YPL051W, strain arl3, hits give low values 0.996 | S. cerevisiae deletion strains, locus YPL055C, strain LGE1, hits give low values 1.08 | S. cerevisiae deletion strains, locus YPL078C, strain atp4, hits give low values 1.03 | S. cerevisiae deletion strains, locus YPL106C, strain sse1, hits give low values 1.03 | S. cerevisiae deletion strains, locus YPL240C, strain hsp82, hits give low values 0.974 | S. cerevisiae deletion strains, locus YPL241C, strain CIN2, hits give low values 1.01 | S. cerevisiae deletion strains, locus YPL256C, strain CLN2, hits give low values 0.983 | S. cerevisiae deletion strains, locus YPR119W, strain clb2, hits give low values 0.985 | S. cerevisiae deletion strains, locus YPR141C, strain kar3, hits give low values 0.99 | S. cerevisiae deletion strains, locus YPR163C, strain tif3, hits give low values 0.995 | S. cerevisiae deletion strains, locus YPR167C, strain met16, hits give low values 0.976 | S. cerevisiae deletion strains, strain wtn01, hits give low values 1.04 | S. cerevisiae strains, strain wild type, hits give low values 1.02
